Inconclusive results are not listed. A number with no mark means an inactive call. Calls follow the shape of the dose curve; as a rule, active = well fitted activation curve with a large enough effect; inconclusive = small, poorly fitted or top-dose-only effect; inactive = flat fitted curve, though single readings scatter.

This is an account of results in PubChem BioAssay AID493203 (National Center for Advancing Translational Sciences (NCATS), 2011).

A short description of this assay: qHTS Assay for NPC1 Promoter Activators: Initial hit validation from the primary screen.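 Also: reporter driven by the mutant form of the NPC1 promoter; % of control where 0% means no effect.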 To be noted: Huh7 NPC1 promoter-luciferase reporter, luminescence, 24 h; series mostly up to 46.1 µM; activity, positive = activation: at the top concentration. The source says:
NIH Chemical Genomics Center [NCGC] NIH Molecular Libraries Probe Production centers Network [MLPCN] MLPCN Grant: MH089375-01A1 Assay Submitter (PI): Yiannis A. Ioannou NCGC Assay Overview: Niemann Pick Type C (NPC) is a rare neurodegenerative lipidosis that is characterized by lipid storage in the endosomal/lysosomal system. Treatment modalities for this devastating disease are currently non-existent due to the severe obstacles associated with accessing the central nervous system with proteins or genes. The majority of mutations causing NPC disease are missense mutations that are distributed throughout the length of the NPC1 protein, with the most prevalent being the I1061T allele. Although NPC1 mutant proteins may be functional, they are typically trapped in the ER due to misfolding. […] We have developed and optimized a cell based luciferase reporter assay in 1536 well format for the identification of up-regulators of the mutant NPC1 promoter. This assay presents data on the validation of hits from the primary screen.
The NPC1 promoter is cloned in front of the luciferase reporter gene, therefore NPC promoter activation results in luciferase expression. Frozen stock of the NPC1 promoter transfected Huh7 cells were obtained from the laboratory of Dr. Yiannis Ioannou (The Mount Sinai School of Medicine, New York, NY). Cells were propagated and maintained at NCGC in medium containing RPMI-1640 supplemented with 10% FBS, 2mM L-glutamine, and 50ug/ml penicillin/streptomycin. Cells were harvested in and plated for assays in OP-MEM I reduced-serum medium supplemented with 10% FBS. The Amplite luciferase reporter gene assay kit was purchased from ABD Bioquest and prepared/stored according to manufacturers recommendations. qHTS Assay Setup: 1. Dispensed 5ul of Huh7 cells stably expressing NPC1-luciferase at a density of 1500 cells per well 1536-well plates. 2. Incubate cells at 37C, 5% CO2, and 95% humidity for 2 hours. 3. Transferred 23nl per well of compound in DMSO solution. 4. Incubated at 37C, 5% CO2, and 95% humidity for 24 hours. 5. Dispensed 3ul per well of Amplite reagent(ABD Bioquest) per well. 6. Incubate at ambient for 10 minutes. 7. Read using the luminescence protocol on the ViewLux plate reader (Perkin Elmer).
Regarding `CN1CCc2cc3c(c4c2C1Cc1ccccc1-4)OCO3` (stereo unspecified), the “activity, positive = activation” value was -44.2%. Under `Cc1cccn2c(NCC3CCCO3)c(C(C)C)nc12` (stereo unspecified) stands 2.28%.

As to `O=C1c2ccccc2C(=O)N1Cc1nc2ccccc2c(=O)n1-c1cccnc1`, the “activity, positive = activation” value was -3.22%. `CCC(=NCc1cccnc1)c1c(O)n(-c2ccccc2)c(=O)[nH]c1=O`: the “activity, positive = activation” value is -5.41%. Under `COc1cccc(CCNCc2ccc(SC)cc2)c1` stands 2.08%; under `COc1ccc(C(CC(=O)N2CCC3(CC2)OCCO3)NS(=O)(=O)c2ccc(F)cc2)cc1` (stereo unspecified), 0.9%.
